The source of these data is PubChem BioAssay (NCI).

The panel holds about 83,000 compounds, 20% with a hit somewhere; the sample as a whole holds those more often.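 Interpretation: 100, growth as untreated; towards 0, rising growth inhibition; 0, no net growth; 0 to -100, cell death. Compounds scoring below 10 were considered active.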 Values without a mark were called inactive.

This test deals with BT-549 breast. Nature of the test: NCI-60 one-dose screen, 48 h (100 = growth as untreated, 0 = no growth, -100 = all killed). Conditions: 10 µM unless noted.
As to `COc1ccc(CCN2C(=O)/C(=C/c3ccc(C4Oc5ccccc5C5CC(c6cccc(OC)c6)=NN54)cc3)SC2=S)cc1` (stereo unspecified), the growth was 108%.

In the case of `O=NN(Cc1cccnc1)C(=O)NC1CCCCC1`, the growth was 112%.

As for `CN(C)/C=C1\SC(=Nc2ccc(Cl)cc2)NC1=O`, the growth was 104%.

Turning to `COc1cccc(/C=C/C(=O)c2c(C)nc3ccccc3c2/C=C/c2ccccc2)c1OC`, the growth was 29.4%.

On to `CCOC(=O)c1cc2c(n1Cc1cccc(OC)c1)-c1oncc1CCC2`, for which the growth was 42.4%.

For `COc1ccc(-c2nc(N3CCN(C(=O)C4CCCCC4)CC3)c3c4c(sc3n2)CCCC4)cc1`, the growth was 61.4%.

As to `COc1cc(C(=O)Nc2ccc(-c3nc4ccccc4[nH]3)cc2)cc(OC)c1OC`, the growth was 60.6%.

On to `CCC1=C[C@@H]2CN(C1)Cc1c([nH]c3ccccc13)[C@@](C(=O)OC)(c1cc3c(cc1OC)N(C)[C@H]1[C@@](O)(C(=O)OC)[C@H](OC(C)=O)[C@]4(CC)[C@@H]5C[C@@H]5CN5CC[C@]31[C@@H]54)C2`, for which the growth is 12.8%.

Regarding `Cn1nc(C(C)(C)C)cc1NC(=O)Cc1ccc(/C=C2\C(=O)Nc3ccccc32)cc1`, the growth is 35.4%.

Consider `O=C(Nc1ccc(N2CCNCC2)cn1)c1[nH]ncc1Nc1ncnc2sccc12`, for which the growth was 93.4%.

Consider `O=C1c2ccc3c4c(ccc(c24)C(=O)N1CCCCO)C(=O)N(CCCCO)C3=O`, for which the growth was 63.5%.
